Consider nine molecules from PubChem BioAssay (NCI).

Among the test systems are DU-145 prostate; MALME-3M melanoma; MDA-MB-231 breast; RXF 393 renal; SF-268 CNS; SF-295 CNS; SF-539 CNS; UACC-257 melanoma; M14 melanoma; HCT-15 colon; HT29 colon; SNB-19 CNS; U251 CNS; PC-3 prostate; SK-MEL-5 melanoma; UACC-62 melanoma; LOX IMVI melanoma; SK-MEL-28 melanoma; K-562 leukemia; SNB-75 CNS.
Holding throughout (assay): NCI-60 one-dose screen, 48 h (100 = growth as untreated, 0 = no growth, -100 = all killed)
Common to all, as to conditions: 10 µM unless noted

About 83,000 compounds went through this panel and 20% of them were active in at least one assay; those are over-represented in the sample as a whole.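 Values shown are percent growth following 48 h exposure of cells in 96-well plates to a single concentration of compound; below 10 was considered active.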 Values without a mark were called inactive. The source made the active and inactive calls.

In the case of `CCOc1cccc(/C=N/NC(=O)c2ccc(Nc3ccnc(C(F)(F)F)c3)cc2)c1O`, the growth in the test with DU-145 prostate is 29.8%; with MALME-3M melanoma it was 19.9%; in the test on MDA-MB-231 breast, 27.4%; with RXF 393 renal it was 22%; in the test on SF-268 CNS, 22.7%; in the test on SF-295 CNS, 8.46% (active). Moreover, the growth in the test on SF-539 CNS was 0.3% (active); in the test with UACC-257 melanoma, 12.4%; in the test on M14 melanoma, -20.3% (active); in the test with HCT-15 colon, 19.1%; in the test with HT29 colon, 49.3%; with SNB-19 CNS, 20%. Moreover, the growth is 15.9% with U251 CNS; 50.8% in the test on PC-3 prostate; -54.3% (active) in the test on SK-MEL-5 melanoma; -6.19% (active) in the test on UACC-62 melanoma; 2.5% (active) in the test with LOX IMVI melanoma; 19.2% in the test on SK-MEL-28 melanoma.
On to `NC(=Nc1ccccc1)SCCCSC(N)=Nc1ccccc1`, for which the growth was 95.7% in the test on DU-145 prostate; 75% in the test on K-562 leukemia; 79.5% in the test with MDA-MB-231 breast; 99.5% in the test on RXF 393 renal; 95.6% in the test on SF-268 CNS; 93.6% in the test on SF-539 CNS. In addition, the growth in the test with UACC-257 melanoma was 108%; in the test with M14 melanoma it was 95.6%; in the test on HCT-15 colon it was 82.4%; with HT29 colon, 93.9%; with SNB-75 CNS it was 78.4%; with SNB-19 CNS, 95.8%. For the same molecule, the growth is 95.6% in the test on U251 CNS; 74.7% with PC-3 prostate; 73.4% with UACC-62 melanoma; 86.7% with LOX IMVI melanoma; 106% in the test on SK-MEL-28 melanoma.
As for `COc1cc(OC)cc(-c2n/c(=C\c3c(O)[nH]c4ccc(Cl)cc34)cc3c2=Nc2ccccc2-3)c1`, the growth in the test with DU-145 prostate is 18.4%; in the test on K-562 leukemia it was 28%; in the test on MDA-MB-231 breast it was 64.5%; with RXF 393 renal it was 76.8%; with SF-268 CNS, 52.8%; with SF-539 CNS, 104%. Moreover, the growth in the test on UACC-257 melanoma was 108%; with M14 melanoma it was 86%; in the test with HCT-15 colon it was 84.2%; in the test with HT29 colon, 15.6%; with SNB-75 CNS it was 93.7%; in the test with SNB-19 CNS it was 79.5%. In addition, the growth is 17.6% in the test on U251 CNS; 69.3% with PC-3 prostate; 92.9% with SK-MEL-5 melanoma; 104% with UACC-62 melanoma; 18.8% with LOX IMVI melanoma; 109% with SK-MEL-28 melanoma.
As for `Cc1cc(NC(=O)c2ccc(N)cc2)ccc1N=Nc1ccc2cc(S(=O)(=O)O)cc(S(=O)(=O)O)c2c1`, the growth in the test with K-562 leukemia is 110%; in the test with MALME-3M melanoma, 116%; in the test on MDA-MB-231 breast it was 109%; with RXF 393 renal it was 110%; in the test with SF-268 CNS, 115%; in the test on SF-295 CNS, 106%. The growth in the test on SF-539 CNS is 107%; in the test with UACC-257 melanoma, 102%; in the test on M14 melanoma, 112%; with HCT-15 colon, 104%; in the test on HT29 colon, 99%; with SNB-75 CNS, 101%. In addition, the growth is 129% in the test with SNB-19 CNS; 92.9% in the test on U251 CNS; 85.6% with PC-3 prostate; 111% in the test with SK-MEL-5 melanoma; 114% with UACC-62 melanoma; 99% in the test with LOX IMVI melanoma. The growth in the test on SK-MEL-28 melanoma is 117%.
Take `NCCCOc1cc2ccccc2cc1C(=O)NCCCOc1cc2ccccc2cc1C(=O)Nc1ccc(Cl)cc1O`: the growth with DU-145 prostate is -21.3% (active); with MALME-3M melanoma it was -82.5% (active); with MDA-MB-231 breast, -87.9% (active); in the test on RXF 393 renal, -96.5% (active); in the test with SF-268 CNS, -27.8% (active); in the test with SF-539 CNS, -93.7% (active). Besides, the growth was -69.2% (active) in the test on UACC-257 melanoma; -74.6% (active) in the test with M14 melanoma; -55.3% (active) in the test with HCT-15 colon; -90.7% (active) in the test on HT29 colon; -68.2% (active) in the test on SNB-75 CNS; -65.9% (active) in the test on SNB-19 CNS. Further, the growth is -86.1% (active) in the test with U251 CNS; -86.1% (active) in the test with PC-3 prostate; -70% (active) in the test on SK-MEL-5 melanoma; -88.6% (active) with UACC-62 melanoma; -89.6% (active) in the test with LOX IMVI melanoma; -89.2% (active) with SK-MEL-28 melanoma.
With `COc1ccc(/C(=C\c2ccc3c(c2)OCO3)C(=O)Nc2nc3ccc(F)cc3s2)cc1OC`, the growth in the test with DU-145 prostate was 98.2%; in the test on K-562 leukemia, 101%; in the test with MDA-MB-231 breast, 109%; in the test on RXF 393 renal it was 111%; in the test with SF-268 CNS it was 98.5%; in the test on SF-539 CNS it was 96.3%. Moreover, the growth with UACC-257 melanoma is 112%; with M14 melanoma it was 94.3%; in the test with HCT-15 colon, 108%; in the test on HT29 colon, 95.3%; with SNB-75 CNS, 90.9%; in the test on SNB-19 CNS it was 109%. The growth is 96.2% with U251 CNS; 88.2% in the test on PC-3 prostate; 104% in the test on SK-MEL-5 melanoma; 108% with UACC-62 melanoma; 101% with LOX IMVI melanoma; 102% with SK-MEL-28 melanoma.
On to `CC1=C(O)C(=O)C(c2c(C)cc(C)c(Br)c2C)=C(O)C1=O`, for which the growth in the test with DU-145 prostate is 78.4%; in the test with K-562 leukemia, 48.8%; in the test with MDA-MB-231 breast, 93.5%; in the test with RXF 393 renal, 28.9%; with SF-295 CNS, 52.6%; in the test on SF-539 CNS, 65.2%. For the same molecule, the growth with UACC-257 melanoma was 86.5%; in the test with M14 melanoma it was 70.2%; with HCT-15 colon, 35.5%; in the test on HT29 colon, 66.7%; in the test with SNB-19 CNS, 63.9%; in the test with U251 CNS, 65.8%. Moreover, the growth with PC-3 prostate is 84.5%; in the test with SK-MEL-5 melanoma, 57.4%; with UACC-62 melanoma it was 40.7%; with LOX IMVI melanoma it was 35.7%; in the test with SK-MEL-28 melanoma, 73.5%.
`C=CCOc1c(Br)cc(Br)cc1Br`: the growth in the test on DU-145 prostate is 81.8%; in the test with K-562 leukemia it was 52.2%; with MDA-MB-231 breast, 44.6%; in the test with RXF 393 renal, 76.9%; with SF-268 CNS it was 68.7%; in the test on SF-539 CNS it was 45.4%. In addition, the growth was 79% in the test with UACC-257 melanoma; 73.5% in the test with M14 melanoma; 62.9% with HCT-15 colon; 104% with HT29 colon; 60.7% in the test on SNB-75 CNS; 50.5% with SNB-19 CNS. Also, the growth in the test with U251 CNS was 46.8%; in the test on PC-3 prostate, 65.8%; in the test on SK-MEL-5 melanoma it was 59%; in the test with UACC-62 melanoma it was 37.2%; in the test with LOX IMVI melanoma, 64.4%; in the test with SK-MEL-28 melanoma it was 77.8%.
`Cc1cc(C#Cc2ccccc2)ccc1-n1c(/C=C/c2ccc(F)cc2)nc2ccccc2c1=O`: the growth with DU-145 prostate was 98.5%; with K-562 leukemia it was 48.5%; with MDA-MB-231 breast, 75.9%; in the test on RXF 393 renal, 99.1%; in the test on SF-268 CNS, 86.4%; in the test on SF-539 CNS, 102%. Also, the growth in the test on UACC-257 melanoma was 86.7%; with HCT-15 colon, 69.8%; in the test on HT29 colon, 59.3%; in the test on SNB-75 CNS it was 86.5%; in the test with SNB-19 CNS, 88.5%; with U251 CNS, 82%. Besides, the growth in the test with PC-3 prostate was 18.2%; in the test with SK-MEL-5 melanoma, 36.8%; in the test with UACC-62 melanoma, 55.1%; in the test with LOX IMVI melanoma, 71.2%; in the test with SK-MEL-28 melanoma it was 94.4%.
